A short description of assay [1]: anti-His antibody binders, primary screen, artefact control for SMM control protein annotation, biochemical, small-molecule microarray, 635 nm fluorescence (AID 1128).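 Also: score merges feature fluorescence with signal-to-noise for each printed compound spot.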 The conditions noted are these: anti-His Alexa647 antibody binding, higher = more signal.
The test system of assay [2] is Human papillomavirus type 1a E7 protein (residues 1-88). As to the kind of experiment: HPV1a E7 small-molecule binders, primary screen, biochemical, small-molecule microarray, residues 1-88, 635 nm (AID 1129). Particulars: small-molecule microarray binding, fluorescence 635 nm; higher = more signal.
Assay [3] has as its target Focal adhesion kinase 1 (Homo sapiens) (UniProt Q05397). Nature of the assay: small-molecule microarray binders of FAK, primary screen, biochemical, 635/667 nm fluorescence, BSA, DTT (AID 1130).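 Also: composite of spot emission at 667 nm and signal to noise over triplicate slides.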 Particulars: PTK2 binding, 635 nm fluorescence, higher = more signal.
Assay [4] has as its system Fibrinogen (Alexa647-labelled). Nature of the assay: fibrinogen binders on compound microarrays, profiling panel, artefact control for SMM control-protein annotation, biochemical, small-molecule microarray, 635/667 nm fluorescence (AID 1131).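 Also: z-score merges 667 nm fluorescence with per-spot signal-to-noise over triplicate slides.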 The conditions noted are these: fibrinogen-A647 binding fluorescence, higher = more signal.
In assay [5] the target is Follistatin (Homo sapiens) (UniProt P19883). Nature of the assay: follistatin binders on small-molecule microarrays, primary screen, biochemical, small-molecule microarray, 635/667 nm fluorescence (AID 1132). Particulars: FST binding, 635 nm fluorescence, higher = more signal.
Chain of Follistatin (Homo sapiens) (P19883 whole entry, looked up): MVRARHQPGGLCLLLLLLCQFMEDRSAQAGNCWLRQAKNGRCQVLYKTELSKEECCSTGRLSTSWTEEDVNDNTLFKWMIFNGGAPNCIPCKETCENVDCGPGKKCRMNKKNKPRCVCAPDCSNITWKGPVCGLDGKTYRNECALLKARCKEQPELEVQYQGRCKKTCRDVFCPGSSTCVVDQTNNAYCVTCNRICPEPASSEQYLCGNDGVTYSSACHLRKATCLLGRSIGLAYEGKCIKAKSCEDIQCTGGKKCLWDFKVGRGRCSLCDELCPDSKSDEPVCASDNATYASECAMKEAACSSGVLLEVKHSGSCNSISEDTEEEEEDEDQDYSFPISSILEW
The target of assay [6] is Fibroblast growth factor 2 (Homo sapiens) (UniProt P09038). As to the kind of experiment: FGF2 binders on small-molecule microarrays, primary screen, biochemical, small-molecule microarray, 635/667 nm fluorescence (AID 1133). The conditions noted are these: small-molecule microarray binding, FGF2, fluorescence 635/667; higher = more signal.
Chain of Fibroblast growth factor 2 (Homo sapiens) (P09038 whole entry, looked up): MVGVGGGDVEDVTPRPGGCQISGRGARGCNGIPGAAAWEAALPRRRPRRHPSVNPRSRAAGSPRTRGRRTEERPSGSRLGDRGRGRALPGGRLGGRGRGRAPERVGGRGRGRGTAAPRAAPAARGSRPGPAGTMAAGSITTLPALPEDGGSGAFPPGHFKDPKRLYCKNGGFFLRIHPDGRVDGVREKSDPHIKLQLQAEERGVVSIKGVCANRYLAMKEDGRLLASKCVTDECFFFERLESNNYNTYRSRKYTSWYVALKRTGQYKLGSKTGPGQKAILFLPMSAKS
Assay [7] in a line: mitochondrial membrane potential change in A549 cells, profiling panel, cell-based, JC-1 fluorescence, basal, 24 h, 100 nL (AID 1138).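 Also: A549 lung adenocarcinoma cells under basal conditions with no added stimulus; test concentration not given here.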 Particulars: higher = more signal.
In another assay the test system is Lefty1. As to the kind of experiment: Lefty1 binders on small-molecule microarrays, primary screen, biochemical, small-molecule microarray, 635/667 nm fluorescence (AID 1139). Particulars: small-molecule microarray binding, fluorescence 635/667; higher = more signal.
Assay [8] has as its system wheat germ agglutinin (Triticum aestivum), Alexa647-labelled. As to the kind of experiment: wheat germ agglutinin binders on compound microarrays, profiling panel, artefact control for SMM control-protein annotation, biochemical, small-molecule microarray, 635/667 nm fluorescence (AID 1140).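 Also: score merges 667 nm feature emission with signal to noise over triplicate slides.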 Particulars: WGA-A647 binding, 635 nm fluorescence, higher = more signal.
Assay [9] deals with Luciferin 4-monooxygenase (Photinus pyralis) (UniProt P08659). As to the kind of experiment: firefly luciferase enzyme inhibitors, primary screen, biochemical, luminescence, purified enzyme, 2006 set (AID 1141).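 Also: cell-free assay with purified firefly luciferase at 100 ng per well in PBS; test concentration not given here.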 Particulars: SteadyGlo luminescence, 30 min, higher = more signal, called active from +8 up or from −8 down.
Chain of Luciferin 4-monooxygenase (Photinus pyralis) (P08659 whole entry, looked up): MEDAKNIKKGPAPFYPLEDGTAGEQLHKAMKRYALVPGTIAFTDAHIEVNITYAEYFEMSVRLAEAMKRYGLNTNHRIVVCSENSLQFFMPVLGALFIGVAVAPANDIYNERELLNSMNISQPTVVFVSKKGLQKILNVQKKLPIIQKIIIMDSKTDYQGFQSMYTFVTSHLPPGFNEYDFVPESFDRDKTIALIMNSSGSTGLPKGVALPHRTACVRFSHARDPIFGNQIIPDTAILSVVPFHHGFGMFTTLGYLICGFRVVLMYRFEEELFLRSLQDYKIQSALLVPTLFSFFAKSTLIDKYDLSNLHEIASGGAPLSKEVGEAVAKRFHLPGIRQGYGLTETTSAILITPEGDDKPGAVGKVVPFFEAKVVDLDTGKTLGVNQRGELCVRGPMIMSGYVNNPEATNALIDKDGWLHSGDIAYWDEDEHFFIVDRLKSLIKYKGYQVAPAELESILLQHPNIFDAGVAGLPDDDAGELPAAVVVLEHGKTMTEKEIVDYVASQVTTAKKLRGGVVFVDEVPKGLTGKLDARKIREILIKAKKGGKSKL
Assay [10] concerns Wnt5a (protein binding on small-molecule microarray). As to the kind of experiment: Wnt5a binders on small-molecule microarray, primary screen, biophysical, 635/667 nm fluorescence (AID 1142).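 Also: fluorescence read at 667 nm with signal to noise per printed feature.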 Particulars: 635 nm fluorescence, higher = more signal.
Assay [11] is described as follows: cell viability in Huh7 cells, primary screen, cytotoxicity control for HCV replication inhibitor project, CellTiter-Glo luminescence, basal, 48 h (AID 1143).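 Also: Huh7 hepatoma cells carrying a hepatitis C replication reporter with no stimulus; test concentration not given here.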 The conditions noted are these: Huh7 HCV replicon, higher = more signal, called active from +8 up or from −8 down. On the technique in general: ATP-based viability assays read luminescence as a measure of living cells.

Assay [12] in a line: P. aeruginosa biofilm formation inhibitors, primary screen, PAO1 strain, BacTiter-Glo luminescence, LB-PBS (AID 1144). Particulars: 12 h, higher = more signal.
The nature of assay [13]: CREB reporter modulators without forskolin, primary screen, cell-based, PC12, CRE-LacZ reporter, unstimulated (AID 1145). The conditions noted are these: no forskolin, luminescence, 4.5 h, higher = more signal, called active from +8 up or from −8 down.
Assay [14] is described as follows: CREB reporter modulators under forskolin, primary screen, cell-based, PC12, CRE-LacZ reporter, forskolin-stimulated (AID 1146).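 Also: PC12 cells with 6xCRE LacZ reporter stimulated by forskolin 10 µM; beta-galactosidase reporter signal reflecting CREB driven transcription.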 The conditions noted are these: luminescence, 4.5 h, higher = more signal, called active from +8 up or from −8 down.
In assay [15] the target is Streptavidin (Streptomyces avidinii) (UniProt P22629). As to the kind of experiment: streptavidin binders on small-molecule microarray, primary screen, artefact control for SMM compound annotation, biophysical, 635/667 nm fluorescence (AID 1147).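 Also: signal reflects streptavidin binding to arrayed compounds as a control protein.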 The conditions noted are these: streptavidin binding, higher = more signal.
Chain of Streptavidin (Streptomyces avidinii) (P22629 whole entry, looked up): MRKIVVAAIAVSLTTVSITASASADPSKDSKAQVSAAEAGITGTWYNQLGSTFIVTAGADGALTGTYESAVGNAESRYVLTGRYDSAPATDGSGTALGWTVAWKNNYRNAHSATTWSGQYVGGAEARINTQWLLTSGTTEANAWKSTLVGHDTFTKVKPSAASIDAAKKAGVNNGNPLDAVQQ
Assay [16] in a line: small-molecule binders of probe aInhba, primary screen, biochemical, small-molecule microarray, 635/667 nm fluorescence (AID 1148).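 Also: score merges 667nm spot fluorescence with signal-to-noise for antibody binding to printed compounds.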 The conditions noted are these: higher = more signal.
The target in assay [17] is Torsin-1A (Homo sapiens) (UniProt O14656). Nature of the assay: torsin A binders from cell lysate, primary screen, small-molecule microarray, wild-type, 635/667 nm (AID 1149). Particulars: COS7 hTOR1A-WT lysate, 635 nm fluorescence, higher = more signal.
Chain of Torsin-1A (Homo sapiens) (O14656 whole entry, looked up): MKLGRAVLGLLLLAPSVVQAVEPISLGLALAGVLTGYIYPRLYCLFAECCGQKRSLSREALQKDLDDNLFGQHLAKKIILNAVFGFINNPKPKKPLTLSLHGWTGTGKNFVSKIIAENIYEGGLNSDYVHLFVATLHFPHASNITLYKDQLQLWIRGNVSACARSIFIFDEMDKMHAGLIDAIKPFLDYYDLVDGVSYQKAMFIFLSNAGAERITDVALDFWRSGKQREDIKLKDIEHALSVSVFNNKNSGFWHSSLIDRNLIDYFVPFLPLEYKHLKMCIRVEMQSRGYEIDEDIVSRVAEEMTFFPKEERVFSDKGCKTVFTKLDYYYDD
Assay [18] shares this target. As to the kind of experiment: small-molecule binders of mutant TOR1A in lysate, primary screen, cell lysate, small-molecule microarray, COS7 lysate, 635/667 nm fluorescence (AID 1150).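 Also: score pools 667 nm emission and signal to noise measuring lysate protein binding.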 The conditions noted are these: COS7 hTOR1A mutant lysate, 635 nm fluorescence, higher = more signal.
The test system of assay [19] is Sonic hedgehog protein (Shh). Nature of the assay: small-molecule binders of Shh protein, primary screen, biochemical, small-molecule microarray, 635/667 nm fluorescence (AID 1151).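 Also: Shh protein binding to compounds spotted on small-molecule microarray slides; score combines spot fluorescence intensity with signal-to-noise across triplicate slides.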 Particulars: small-molecule microarray binding, 635 nm fluorescence; higher = more signal.

Molecules are shown by their SMILES. Activity calls are given as the source filed them. Unless noted, no rule for the calls is given here.

Chain of Focal adhesion kinase 1 (Homo sapiens) (Q05397 whole entry, looked up): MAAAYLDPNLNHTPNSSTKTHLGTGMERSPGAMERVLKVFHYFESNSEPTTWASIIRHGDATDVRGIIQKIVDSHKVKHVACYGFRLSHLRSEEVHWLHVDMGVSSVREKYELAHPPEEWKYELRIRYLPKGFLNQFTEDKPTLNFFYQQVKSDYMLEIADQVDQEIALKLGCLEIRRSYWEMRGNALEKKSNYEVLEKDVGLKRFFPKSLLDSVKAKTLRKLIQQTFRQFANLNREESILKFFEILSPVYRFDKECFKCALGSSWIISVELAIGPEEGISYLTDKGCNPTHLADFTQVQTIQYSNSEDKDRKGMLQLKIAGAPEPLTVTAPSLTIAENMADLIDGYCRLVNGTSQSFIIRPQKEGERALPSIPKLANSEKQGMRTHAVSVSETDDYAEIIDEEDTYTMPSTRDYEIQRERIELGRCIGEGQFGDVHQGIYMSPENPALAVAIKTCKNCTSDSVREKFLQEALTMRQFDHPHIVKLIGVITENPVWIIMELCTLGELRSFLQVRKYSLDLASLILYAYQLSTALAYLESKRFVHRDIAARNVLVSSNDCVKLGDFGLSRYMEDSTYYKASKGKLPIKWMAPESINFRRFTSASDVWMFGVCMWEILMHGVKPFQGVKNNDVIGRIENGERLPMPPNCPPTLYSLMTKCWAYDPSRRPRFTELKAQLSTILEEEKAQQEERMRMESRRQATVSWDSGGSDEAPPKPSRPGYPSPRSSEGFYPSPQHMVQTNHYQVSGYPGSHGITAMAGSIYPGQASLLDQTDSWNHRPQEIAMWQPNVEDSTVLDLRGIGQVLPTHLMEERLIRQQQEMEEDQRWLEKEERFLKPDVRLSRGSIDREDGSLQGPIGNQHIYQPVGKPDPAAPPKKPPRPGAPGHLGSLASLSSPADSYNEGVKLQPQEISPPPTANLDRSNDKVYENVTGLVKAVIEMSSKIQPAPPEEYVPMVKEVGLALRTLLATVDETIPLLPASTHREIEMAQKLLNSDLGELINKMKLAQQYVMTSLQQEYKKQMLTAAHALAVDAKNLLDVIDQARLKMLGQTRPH

Take `COc1cc2c(cc1OC)CN(C(=O)[C@H]1[C@@H]3C(=O)O[C@@H](c4ccccc4)[C@@H](c4ccccc4)N3[C@@H](c3ccc(O)cc3)[C@]13C(=O)Nc1ccc(C#CCNC(N)=O)cc13)CC2`: the composite z-score in assay [1] is -0.327; in [2] it was -0.0403; in [3], 0.0099; in assay [4], -0.231; in assay [5] it was 1.29; in assay [6] it was 0.967. Also, the composite z-score was 0.669 with Lefty1; 0.344 in [8]; 0.438 in assay [10]; -0.283 in assay [15]; 0.0357 in [16]; 0.437 in the assay with Torsin-1A (Homo sapiens) [17]. Besides, the figures for the composite z-score (with Torsin-1A (Homo sapiens) [18]; in [19]) were 0.0805 and 0.74, respectively. The z-score in [7] is -0.73; in assay [9], 0.8 (inactive); in assay [11], -0.431 (inactive); in [12], -1.68 (inactive); in [13], -1.01 (inactive); in [14], -0.638 (inactive).

Turning to `C=CCNC(=O)[C@@H]1[C@H]2C(=O)O[C@H](c3ccccc3)[C@H](c3ccccc3)N2[C@H](c2ccc(OCCO)cc2)[C@@]12C(=O)Nc1ccc(C#Cc3ccc(OC)cc3)cc12`, the composite z-score in assay [1] stood at 0.785; in assay [2] it was 1.18; in [3] it was 0.452; in [4] it was 0.798; in [5], 1.42; in [6] it was 0.989. Moreover, the composite z-score was determined as 1.57 in the assay with Lefty1; 1.17 in assay [8]; 0.233 in assay [10]; 1.01 in assay [15]; 0.0125 in assay [16]; 0.406 with Torsin-1A (Homo sapiens) [17]. In addition, the composite z-score with Torsin-1A (Homo sapiens) [18] was 0.602; in assay [19] it was 1.64. Besides, the z-score in assay [7] was -1.87; in assay [9] it was -0.398 (inactive); in assay [11], -4.16 (inactive); in [12], -0.486 (inactive); in assay [13], -0.195 (inactive); in [14] it was 0.236 (inactive).

As for `COc1ccc(C(O)C2C=CC3C(=O)N(C)C(=O)C3N2N2CCCCC2)c2ccccc12` (stereo not given), the composite z-score in [1] was 1.4; in assay [2], 1.26; in [3] it was 0.921; in assay [4], 1; in [5], 0.829; in assay [6], -0.372. Besides, the composite z-score with Lefty1 is 0.174; in assay [8] it was 1.27; in assay [10], 0.533; in assay [15] it was 1.25; in [16], 0.111; in the assay with Torsin-1A (Homo sapiens) [17], 0.466. Further, the composite z-score with Torsin-1A (Homo sapiens) [18] is 0.66; in assay [19] it was -0.474. The z-score was -0.364 in assay [7]; -0.129 (inactive) in assay [9]; 0.221 (inactive) in [11]; 0.28 (inactive) in assay [12]; 1.39 (inactive) in assay [13]; 0.426 (inactive) in [14].

With `CCc1oc(CC[C@@H](CO)NC(=O)NCCn2cc(C3(O)CCCCC3)nn2)c(C(=O)OC)c1C(=O)OC`, the composite z-score in [1] was 2.48; in assay [2] it was 0.687; in assay [3], -0.353; in [4] it was 0.685; in assay [5], 1.28; in assay [6], 1.13. Also, the composite z-score in the assay with Lefty1 is 1.63; in [8] it was 0.074; in assay [10] it was 0.209; in [15] it was -0.0709; in [16], 0.174; with Torsin-1A (Homo sapiens) [17], 1.31. The composite z-score with Torsin-1A (Homo sapiens) [18] stood at 1.11; in assay [19], 2.09. Further, the z-score is -0.0225 in [7]; 0.654 (inactive) in assay [9]; -0.186 (inactive) in assay [11]; 0.73 (inactive) in assay [12]; 1.01 (inactive) in assay [13]; 1.01 (inactive) in [14].

For the molecule `CCCC[C@@H]1C[C@H]1[C@@H](NC(=O)c1ccco1)c1ccc(Cl)cc1`, the composite z-score was 1.26 in assay [1]; 1.2 in assay [2]; 0.998 in [3]; 0.939 in assay [4]; 0.0863 in assay [5]; -0.488 in [6]. In addition, the composite z-score with Lefty1 is -0.406; in [8], 1.21; in [10], 0.202; in assay [15], 2.09; in assay [16], 0.306; with Torsin-1A (Homo sapiens) [17], 0.104. For the same molecule, the composite z-score in the assay with Torsin-1A (Homo sapiens) [18] is 0.481; in assay [19], -0.292. The z-score in assay [7] is 1.88; in [9] it was 1.17 (inactive); in [11], -2.63 (inactive); in [12] it was 0.564 (inactive); in assay [13], -0.561 (inactive); in assay [14], 0.473 (inactive).

The values are drawn from PubChem BioAssay.
